# Screens: PubChem, National Center for Advancing Translational Sciences (NCATS)
# Sampled rows, rich in hits. Any-hit rate of the full collection: about 5.5%.
# Coupling enz: qHTS Assay for Inhibitors of Fructose-1,6-bisphosphate Aldolase from Giardia Lamblia: Coupling assay counterscreen; coupling enzyme system counterscreen, AmpLite Red fluorescence; 290,000 tested, 0.67% active; activity change, negative = inhibition, % at 58.2 µM, hits read low; AID 2472, 2010; in the data active = activity change below about -30%
#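 Fluorescence at 525 nm excitation and 598 nm emission measured inhibition of the coupled detection system without aldolase. Compounds (at 57.5 uM final) were preincubated 10 min at room temperature with coupling enzyme reagent before a 20 min substrate/AmpLite Red step.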
# Sfp inh: qHTS Assay for Inhibitors of Bacillus subtilis Sfp phosphopantetheinyl transferase (PPTase); 4'-phosphopantetheinyl transferase ffp (Bacillus subtilis), Q9F4F7; 310,000 tested, 3.5% active; Potency, µM, without a hit: largest response in the series, negative = inhibition, most hits filed as inhibitors; Biochemical Sfp PPTase activity, qHTS;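 note: the enzyme is Sfp with the accession as filed and its product quenches rhodamine fluorescence; potency is the fitted concentration of half-maximal effect; 0% = enzyme reaction without inhibitor and -100% = no enzyme wells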
#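 After 15 min at room temperature with compound, 15 nM Sfp received 5 uM rhodamine-CoA plus 12.5 uM BHQ-2-ybbR (50 mM Hepes pH 7.6, 10 mM MgCl2). Rate came from the fluorescence difference over 30 min, ex 525/em 598 nm.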
# ELG1 DNA repair: qHTS screen for small molecules that inhibit ELG1-dependent DNA repair in human embryonic kidney (HEK293T) cells expressing luciferase-tagged ELG1; 330,000 tested, 2.3% active; HEK293T ELG1-luciferase reporter, luminescence, 16 h; DNA damage induced by 5-fluorouridine; Potency, µM (series often up to 46.1 µM), inactives show at the top dose activity change, negative = inhibition, hits mostly inhibitors; AID 504467, 2011; note: potency is the fitted concentration of half-maximal effect; nearly all actives have a fitted effect of over 55% in size
#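 Quantitative HTS, concentration-response format. 2,000 cells/well co-treated with 5-fluorouridine and compound, 16 hr in 5% CO2 at 37 °C; ONE-Glo luminescence read after 30 min.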
# Giardia kill: Small Molecules that selectively kill Giardia lamblia: qHTS; AID 540267, 2011; activity change, % at 7.66 µM, hits read low; 340,000 tested, 0.15% active; Giardia lamblia trophozoite viability; in the data active = activity change below about -80%; inconclusive = between about -30% and that limit;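 note: parasites exposed to compound for two days anaerobically before the ATP read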
#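 Anaerobic 48 hrs incubation at 37 deg C of 100 trophozoites/well with test compounds; ATPLite 1-Step luminescence, 15-30 min RT, reports cellular ATP as viability.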
# Starred values were filed as active, the others as inactive; ? = inconclusive; / = no result given. Unless noted, calls come from the whole dose curve; as a rule, active = well fitted curve in the direction sought with a large enough effect; inconclusive = small, poorly fitted or top-dose-only effect, or another doubt; inactive = no such curve, though single readings can be large; an effect the other way counts as inactive or inconclusive. Unless noted, % is set by controls: 0 for no effect and ±100 for the full control effect.
SMILES,Coupling enz,Sfp inh,ELG1 DNA repair,Giardia kill
Cc1ccccc1C(=O)N1CCC(C(=O)Nc2ccc(S(=O)(=O)N3CCOCC3)cc2)CC1,/,/,-9.3%,2.9
CCc1ccc(S(=O)(=O)ON2C(=O)c3ccccc3C2=O)cc1,4.4,17.8µM*,?,-28.7
Cc1[nH]c2ccccc2c1/C=C/c1nc2ccccc2c(=O)n1CCO,1.7,18.7%,1.83µM*,-20.0
CC(C(=O)NC1C=CS(=O)(=O)C1)N1C(=O)/C(=C\c2ccccc2)SC1=S (configuration not stated),-3.5,12.6µM*,18.1%,8.8
CCC(CC)=N/N=C/c1c(O)n(CC)c2cc(C3=NNC(=O)CC3)ccc12,-3.2,?,20.6µM*,4.0
CCC(C)(C)n1nnnc1C(c1cc2cc(C)cc(C)c2[nH]c1=O)N1CCN(C(=O)c2ccco2)CC1 (configuration not stated),4.8,44.7µM*,-16.7%,16.2
CCCCOc1ccc(C2=NNC(=O)CC2)cc1,1.7,5.9%,?,10.0
O=C(CNc1cccc2ccccc12)N/N=C/c1cccc(Oc2ccccc2)c1,-31.8*,-3.8%,-3.5%,-7.6
COc1ccccc1C1C([N+](=O)[O-])=CC([N+](=O)[O-])=CN1C (configuration not stated),-5.8,-24.3%,?,-82.7*
O=C(Nc1ccccc1Cl)N1CCCN(c2nc(-c3ccccc3)ns2)CC1,-0.3,6.0%,?,10.5
O=C(c1ccco1)N1CCC2(CC1)CCN(c1ccc(-c3ccccc3)cc1)CC2,2.1,8.2%,/,/
CCCCC[C@]12Cc3ccccc3C(O1)c1c(cc(C)oc1=O)O2,-0.4,5.2%,/,/
CN(C)c1ccc(NC(=O)CN2CCc3ccccc3C2)cc1,-3.2,11.3%,?,3.5
O=C1C(Cl)=C(NS(=O)(=O)c2ccc([N+](=O)[O-])cc2)C(=O)c2ccccc21,-20.8,-17.8%,18.3µM*,18.4
Cc1ccc(C(=O)Nc2cccc(S(=O)(=O)N3CCCCC3)c2)cc1S(=O)(=O)N1CCOCC1,/,/,/,-15.1
C=C[C@]1(C)Cc2occ(C)c2C[C@H]1C(=C)C(=O)O,-2.0,7.3%,/,/
CC1CCN(S(=O)(=O)c2ccc(C(=O)N3CCCC(C(F)(F)F)C3)cc2)CC1 (configuration not stated),/,/,-13.9%,16.1
COC(=O)NC(/C(C(=O)OC)=C(\C)NCc1ccccc1)c1cccc(F)c1 (configuration not stated),-2.6,-18.9%,/,/
O=C(CSc1cn(CCNC(=O)c2ccc3ccccc3c2)c2ccccc12)NCc1ccco1,-0.5,-7.7%,23.1µM*,13.8
COc1cccc(=O)c2c(C)n(-c3ccc(C(=O)O)cc3)c(C)c12,-12.5,4.47µM*,-8.2%,6.3
CCOC(=O)c1nn(-c2ccc(OC)cc2)c(=O)c2c(N)scc12,-53.5*,10µM*,1.3%,-12.7
Cc1ccc(-c2c(C(=O)N/N=C/c3ccoc3)nnn2-c2nonc2N)cc1,-0.2,16.8%,0.5%,5.5
C[C@H](NC(=O)[C@@H]1C[C@H]1[C@@H](NC(=O)OCc1ccccc1)c1ccccc1)c1ccccc1,1.5,22.5%,/,/
O=C(O)c1cccc(-c2ccc(/C=N/NC(=O)C3COc4ccccc4O3)o2)c1 (configuration not stated),7.0,28.2µM*,?,-1.8
O=C1C=C(NCCN2CCOCC2)C(=O)c2cnccc21,-27.1,-8.8%,4.11µM*,/
SMILES,Coupling enz,Sfp inh,ELG1 DNA repair,Giardia kill
CN(c1ccccc1)S(=O)(=O)CS(=O)(=O)N(C)c1ccccc1,/,/,/,-26.4
COc1ccccc1C(=O)NC(CCSC)C(=O)Nc1ccc(C)c(S(=O)(=O)N2CCOCC2)c1 (configuration not stated),/,/,?,22.5
COC(=O)c1sccc1NC(=O)/C=C/c1c(Cl)cccc1Cl,1.3,39.8µM*,?,-4.8
C=CCSC1=C(C#N)C(c2ccccc2OCC)CC(=O)N1 (configuration not stated),-1.1,70.8µM*,7.2%,10.8
C/C1=C\CCC2C(/C=C(\C)CC1)OC(=O)C2CN1CCCCC1 (configuration not stated),0.0,10.5%,-9.6%,10.1
COc1ccccc1/C=N/NC(=O)CSc1cc(C)nc2ccccc12,2.4,-5.5%,-8.0%,-12.6
Fc1ccc(CSc2ccc(-c3ccc4c(c3)OCO4)nn2)cc1,3.0,3.2%,?,-8.6
Cc1ccc(C(=O)Nc2nnc(S(=O)(=O)N3CCN(c4ccc(F)cc4)CC3)s2)cc1,/,9.4%,?,-23.6
c1ccc(N2CCN(c3ccccc3)C2c2cccnc2)cc1,0.1,-3.4%,8.8%,-7.3
COc1ccc(Br)cc1/C=N/NC(=O)c1nc(-c2ccccc2)n2c1CCCCC2,-2.1,-6.2%,20.6µM*,3.1
c1ccc(Nc2nc(-c3ccncc3)nc3ccccc23)cc1,0.8,12.4%,2.06µM*,-15.1
COC(=O)c1sc2ccccc2c1-n1cccc1C(=O)C(=O)Nc1ccc(C)cc1,-2.9,-2.0%,?,-3.9
Cc1cc2nc3c(nc2cc1C)C(O)=C3O,1.3,79.4µM*,9.5%,-23.7
O=C(c1ccco1)N1CCC2(CCCN(c3ccccc3)C2)CC1,0.1,-19.0%,/,/
CC[C@@]1(O)C(=O)COc2c1cc1n(c2=O)Cc2c-1nc1cccc(C(C)C)c1c2[Si](C)(C)C,0.8,-5.0%,/,/
CN(c1ccccc1)S(=O)(=O)c1cccc(NC(=O)Cn2cnc3c2c(=O)n(C)c(=O)n3C)c1,-3.1,12.4%,?,-14.0
O=C(NC1CCN(C(=O)N2c3ccccc3Sc3ccccc32)CC1)c1ccco1,3.1,0.9%,23.1µM*,-10.5
CCc1sc2nc(SCC(=O)Nc3cc(C)on3)n(-c3cccc(OC)c3)c(=O)c2c1C,2.3,56.2µM*,?,-8.9
COc1ccc(C(=O)CSc2nnc(-c3ccco3)c(-c3ccco3)n2)cc1,-4.7,8.91µM*,-16.9%,-5.1
Cc1ccc(-c2c(C(=O)Nc3ccccc3C)c(C)[nH]c(=S)c2C#N)o1,-12.0,2.82µM*,10.0%,-10.3
CN(C)/[N+]([O-])=N/Oc1cc(O/[N+]([O-])=N/N2CCCC2CO)c([N+](=O)[O-])cc1[N+](=O)[O-] (configuration not stated),1.5,79.4µM*,/,?
COC(=O)C1CCN(S(=O)(=O)Cc2ccccc2Cl)CC1,-0.2,19.1%,-1.5%,-15.5
Cc1cc(OCC(=O)N2CCC[C@@H]2C(=O)O)c2c(C)c(C)c(=O)oc2c1,1.1,16.0%,3.5%,-8.3
CC(=O)[C@@H]1[C@@H](C(=O)c2ccc(C)cc2)[C@]2(C(=O)Nc3ccccc32)[C@H]2C=Cc3cc(F)ccc3N12,-25.7,3.98µM*,-13.8%,3.0
Cc1ccc(S(=O)(=O)N2CCN=C2SCc2ccccc2)cc1,-35.1*,-18.1%,?,4.9
CCCn1c(SCc2ccc(C(=O)OC)o2)nc2ccccc2c1=O,0.7,-7.8%,-8.4%,-8.8
CN(C)CCN(C(=O)c1ccc(Br)s1)c1nc2cc3c(cc2s1)OCCO3,-8.5,56.2µM*,?,6.7
COc1cc(-c2cc(C(=O)NCc3ccc(S(N)(=O)=O)cc3)c3ccccc3n2)cc(OC)c1OC,0.6,5.8%,13µM*,-19.9
COc1ccc(C(=O)Oc2c(OC)cc(C(=S)N3CCOCC3)cc2OC)cc1OC,2.2,39.8µM*,-24.9%,31.3
